Bioassay records deposited in PubChem by National Center for Advancing Translational Sciences (NCATS).
HttQ103 aggreg: reduces HttQ103-GFP aggregates in PC12 cells; PC12 HttQ103-GFP aggregates, Acumen cytometry, 40 h; Potency, µM (highest dose often 46.1 µM), without a hit: at the top dose activity change, negative = inhibition, most hits filed as inhibitors; 220,000 tested, 1.1% active; also: % is scaled to controls: 0 for no effect and ±100 for the full control effect; nearly all actives have a fitted effect of over 60% in size
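Ecdysone-promoter PC12 model expressing HTT exon 1 Q103 fused to GFP, induced by tebufenozide at 100 nM final. Compounds titrated; aggregates sized 1–25 µm scored on a 488 nm laser cytometer.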
JMJD2E inh: blocks human JMJD2E demethylase activity; B2RXH2; JMJD2E catalytic domain, FDH-coupled NADH fluorescence (FDH is formaldehyde dehydrogenase); Potency, µM (doses to about 57.1 µM), without a hit: top-dose activity change, negative = inhibition, most hits filed as inhibitors; 230,000 tested, 1.6% active; AID 2147; active = well fitted inhibition curve with a large enough effect, not every such curve was filed as active; inconclusive = small, poorly fitted or top-dose-only effect, or another doubt; inactive = no such curve, though single readings can be large or run the other way;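 also: 0% = wells with enzyme and -100% = buffer wells without enzyme; nearly all actives have a fitted effect of over 50% in size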
Target sequence (B2RXH2 1-337 limits assumed): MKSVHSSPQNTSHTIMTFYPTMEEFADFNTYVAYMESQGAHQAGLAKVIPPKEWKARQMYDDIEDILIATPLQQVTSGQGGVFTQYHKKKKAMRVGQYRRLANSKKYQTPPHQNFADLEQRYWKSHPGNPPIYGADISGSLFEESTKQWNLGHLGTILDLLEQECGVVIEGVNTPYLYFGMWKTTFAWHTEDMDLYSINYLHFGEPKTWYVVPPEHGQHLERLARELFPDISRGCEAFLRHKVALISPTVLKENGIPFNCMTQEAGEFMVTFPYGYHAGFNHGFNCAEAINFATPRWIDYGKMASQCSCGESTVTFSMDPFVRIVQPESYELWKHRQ
L3MBTL1 block: blocks human L3MBTL1; AlphaScreen L3MBTL1–H3K9me1 peptide binding; Q9Y468; 230,000 tested, 0.66% active; Potency, µM (highest dose often 57.1 µM), without a hit: at the highest dose activity, negative = inhibition, most hits filed as inhibitors; also: % is scaled to controls: 0 for no effect and ±100 for the full control effect; nearly all actives have a fitted effect of over 60% in size
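L3MBTL1 (50 nM) pre-complexed 30 min with biotinylated H3(1-15)K9me1 peptide (75 nM), then compounds added for 30 min at room temperature; AlphaScreen streptavidin donor/nickel chelate acceptor beads (10 ug/mL final) read after 30 min dark incubation.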
HTT ATP protect: cytoprotection in Huntington HTT-Q103 PC12 cell model | PC12 HTT-Q103 induced, cytoprotection, ATP luminescence, 40 h | 230,000 tested, 0.14% active | Potency, µM (highest dose often 56.4 µM), inactives show cytoprotection (ATP increase), usual class: activators; also: % of control where 0% means no effect; nearly all actives have a fitted effect of over 45% in size
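Readout: ATPlite luminescence (ATP level). Model: stable PC12, inducible Htt exon1 Q103-GFP. Inducer: tebufenozide, 100 nM final. Compounds: dose series. No G418 in medium.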
* hit, by the source's call; u = inconclusive; x = not tested or not shown; ! = a repeat was not active; [ ] = another dose, or the depositor's remark. Compounds with a hit are over-represented: about 1.8% of the library has one in this group of screens. Unless noted, calls follow the shape of the dose curve; as a rule, active = well fitted curve in the direction sought with a large enough effect; inconclusive = small, poorly fitted or top-dose-only effect, or another doubt; inactive = no such curve, though single readings can be large; an effect the other way counts as inactive or inconclusive. Potency is read from the fitted curve at half-maximal effect.

SMILES	HttQ103 aggreg	JMJD2E inh	L3MBTL1 block	HTT ATP protect
Cc1ccc(C(=O)N/N=C/c2cccc(OC(=O)/C=C/c3ccco3)c2)cn1	17%[9.22 µM]	-18%	32µM*	16%[10 µM]
CC1(C)C(=O)C=C[C@@]2(C)C1C=C[C@@]1(C)C2CC[C@@]2(C)C(c3ccoc3)OC(=O)C3OC312 (stereo partly drawn)	x	-6%	x	-5%
Cc1ccc2nc(-c3ccc(N4C(=NC(=O)CCC(=O)O)SC5CS(=O)(=O)CC54)cc3)sc2c1 (stereo not drawn)	-5%	u	13µM*	-21%[10 µM]
Cc1cc(C)nc(NN=C(c2ccccc2)c2ccccc2)n1	18µM*	7%	-1%	22%[10 µM]
Cn1c(=O)c2c(nc(NCCO)n2C)n(C)c1=O	-21%	6%	x	13%
CN(CCO)C1=NS(=O)(=O)c2cc([N+](=O)[O-])ccc21	6.3µM*	u	x	-160%
COc1cccc([C@@H]2Oc3ccc(OC)cc3C(=O)[C@H]2OC(=O)N[C@H]2CCCc3ccccc32)c1	x	u	x	-41%
CCCCNC(=O)C(C#N)c1nc2ccccc2nc1N1CCN(c2ccccc2F)CC1 (stereo not drawn)	33%	32µM*	-9%	-16%
CNC(=O)CN1C(=O)C2C3C=CC(C3)C2C1=O (stereo not drawn)	9%	-13%	4%	18%[10 µM]
Cc1nc(NCc2ccccc2)c2nc(-c3ccccc3)n(CCN3CCCCC3)c2n1	x	u	x	-69%
CCNc1nc(NCC)nc(C(=O)NN)n1	-1%	27%	4µM*	-1%[10 µM]
CC(C)C(=O)NC(c1ccco1)c1ccc2cccnc2c1O (stereo not drawn)	4µM*	u	u	-102%
Cc1c(C(=O)NCc2ccc3c(c2)OCO3)oc2ccc(S(=O)(=O)N3CCCC3)cc12	u	35µM*	-7%	-33%
C/C(=N\NC(=O)c1cc(-c2cccs2)nc2ccccc12)c1ccccn1	0.89µM*	u	28µM*	-131%
Cc1ccccc1Nc1oc(-c2ccccc2)nc1-c1ccccc1F	x	2%	x	u
COCCNc1nc(C)nc2c1nc(-c1ccccc1)n2C1CCN(Cc2ccccc2)C1 (stereo not drawn)	x	u	x	12%
N#Cc1ccc(CS(=O)(=O)c2nnnn2C2CCCCC2)cc1	x	7%	x	13%
CC(=O)OC[C@@H]1O[C@@H](Oc2cc(OC(C)=O)c3c(=O)cc(-c4ccc(OC(C)=O)c(OC(C)=O)c4)oc3c2)[C@H](OC(C)=O)[C@H](OC(C)=O)[C@@H]1OC(C)=O	x	x	x	-2%
Cc1ccc(Cl)cc1N1CCN(C(=O)CSc2nnc3n2C(C)(C)Cc2ccccc2-3)CC1	7.9µM*	-1%	-5%	u
CN(C)c1ncc2nc(-c3ccc(F)cc3)c(=O)n(C3CC3)c2n1	x	x	x	-48%
Cc1cc(C)cc(C(=O)NCC(=O)OCC(=O)N2c3ccccc3NC(=O)C2(C)C)c1	-19%	-6%	18µM*	5%[10 µM]
Cc1c2cc(O)c(=O)cc-2oc2cc(O)c(O)cc12	5%[9.22 µM]	u	2.8µM*	0%[10 µM]
Cn1cc(-c2nc3cnc(N4CCNCC4)nc3n(C)c2=O)c2ccccc21	x	x	x	-100%
O=C1c2ccccc2C(=O)c2c(O)ccc(O)c21	x	-15%	x	-74%
N=C1/C(=C\c2ccc(-c3cccc(C(=O)O)c3)o2)C(=O)N=C2SC=C(c3ccccc3)N12	2%[9.22 µM]	u	22µM*	11%[10 µM]
SMILES	HttQ103 aggreg	JMJD2E inh	L3MBTL1 block	HTT ATP protect
Cc1cc(N2CCN(c3ccccc3)CC2)n2ncnc2n1	-14%[9.22 µM]	2%	-1%	12%[10 µM]
C/C(=C\c1ccco1)C1C(C#N)=C(N)Oc2n[nH]c(-c3ccccc3)c21 (stereo not drawn)	7%	-7%	-9%	1%
CCc1cc2c(=O)c(-c3cscn3)coc2c(CN(C)C)c1O	11µM*	u	7%	-37%[10 µM]
N#C/C(=C\c1ccc(-c2ccc(Cl)c(C(=O)O)c2)o1)c1nc2ccccc2[nH]1	x	x	-28%	x
Oc1ccc(-c2nc(-c3ccc(O)c(O)c3)cs2)cc1	16%	28µM*	-28%	-33%
CC1(C)Cc2c(sc3nc(-c4cccs4)n(N)c(=O)c23)CO1	10µM*	-9%	18%	-96%
Cn1c(=N)n(CC(=O)c2ccccc2)c2ccccc21	1%[9.22 µM]	-6%	3%	-49%[10 µM]
Cn1cc(O)nc1NC(=O)Nc1cccc(Cl)c1	-13%	x	x	5%
CCOc1ccc(S(=O)(=O)n2cnc3cc(C)c(C)cc32)cc1	11µM*	-2%	2%	1%[10 µM]
Cc1ccc([N+](=O)[O-])cc1N=Nc1c(-c2ccc([N+](=O)[O-])cc2)[nH]n(C(N)=S)c1=O	23%	-3%	-9%	x
CC(C)CO/N=C1/C[C@@H](O)[C@@H](O)[C@@H]2[C@@H]3C(=O)N(C4CCCCC4)C(=O)[C@H]3CC[C@H]12	x	x	x	-8%[10 µM]
Cc1cc(C)n(Cc2ccc(C(=O)O)cc2)n1	-10%[9.22 µM]	1%	x	21%
CC1Cc2nc(SCC(N)=O)n(Cc3ccccc3)c(=O)c2S1 (stereo not drawn)	-22%[9.22 µM]	-2%	x	-4%
